# Source: PubChem BioAssay (National Center for Advancing Translational Sciences (NCATS))
# Most compounds without a hit are left out; they make up all but 17% or so of the library.
# TDP1 cell noCPT: qHTS for Inhibitors of human tyrosyl-DNA phosphodiesterase 1 (TDP1): qHTS in cells in absence of CPT; DT40 Tdp1-/- hTDP1 cells, no CPT, ATP luminescence, 48 h; Potency, µM (top dose mostly 46.2 µM), for inactives: at the top dose activity change, negative = growth inhibition, usual class: inhibitors; actives 15% (n = 420,000); AID 686978, 2013; note: % is set by controls: 0 for no effect and ±100 for the full control effect; nearly all actives have a fitted effect of over 55% in size
#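 Chicken DT40 Tdp1-/- cells complemented with human TDP1, screened without camptothecin (DMSO vehicle only), 400 cells/well. Compounds pin-transferred, cells incubated at 37 °C for at least 48 hr. Growth read as ATP-dependent luminescence (CellTiter-Glo, 30 min at RT).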
# DT40 TDP1 CPT: growth inhibition of DT40 Tdp1-/-;hTDP1 cells with camptothecin (screen for TDP1 inhibitors). actives 12% (n = 420,000). Potency, µM (top dose mostly 46.2 µM), without a hit: at the highest dose activity change, negative = growth inhibition, most hits filed as inhibitors. chicken DT40 Tdp1-/-;hTDP1 cells + 20 nM CPT, ATP luminescence, 48 h. AID 686979; note: % is set by controls: 0 for no effect and ±100 for the full control effect; nearly all actives have a fitted effect of over 55% in size
#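 Cell growth measured by CellTiter-Glo luminescence after a minimum 48 h, 37 C compound exposure with 20 nM CPT in Tdp1-knockout DT40 cells stably expressing hTDP1, seeded 400/well; qHTS titration format.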
# TGFb SMAD3 inh: TGF-b pathway inhibition; HepG2 CAGA-GFP TGF-b/SMAD3 reporter, GFP fluorescence, 18 h; TGF-beta stimulated, 500 pg/mL final; Potency, µM (series often up to 46.1 µM), for inactives: top-dose activity, negative = inhibition, most hits filed as inhibitors; actives 1.2% (n = 410,000); AID 588855; note: % is set by controls: 0 for no effect and ±100 for the full control effect; nearly all actives have a fitted effect of over 65% in size
#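 Read-out: total well GFP (ex488/em500-530) summed from mean per-cell fluorescence. Cells: HEPG2 CAGA-GFP, 1% FBS DMEM, 18 h at 37 degrees C with 500 pg/mL final TGF-beta. Unstimulated wells served as the full-inhibition control; stimulated DMSO wells = 0%.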
# HepG2 viability: kills HepG2 cells in TGF-b inhibitor counter-screen; HepG2 CAGA-GFP viability, ATP luminescence, 18 h; actives 0.76% (n = 410,000); Potency, µM (doses to about 46.1 µM), for inactives: top-dose activity change, negative = cytotoxicity, actives largely listed as cytotoxic
#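 HepG2 CAGA-GFP cells (1000/well, DMEM with 1% FBS) received compound, then TGF-beta at 500 pg/mL final, and were incubated 18 hours at 37 degrees C. Viability was read by CellTiter-Glo luminescence. Media-only wells were set as complete cell-killing and DMSO as no toxicity.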
# HT1080 IDH1KD tx: kills HT-1080 cells with IDH1 knockdown; actives 2% (n = 360,000); Potency, µM (doses to about 46.1 µM), for the others: top-dose activity, negative = toxicity, usual class: cytotoxic; HT-1080 IDH1 knockdown viability, ATP luminescence, 48 h; AID 686971;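 note: 0% = DMSO wells and -100% = cell-free medium wells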
#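 CellTiter-Glo luminescence after 48 h compound exposure at 37 degrees C of IDH1-knockdown HT-1080 cells in 5% FBS RPMI. %Activity scaled between DMSO wells and cell-free media wells, with curves fitted and assigned curve classes.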
# HT1080NT lethal: kills 2HG-producing HT-1080-NT fibrosarcoma cells. HT-1080-NT fibrosarcoma viability, CellTiter-Glo ATP luminescence, 48 h. Potency, µM (doses to about 46.1 µM), for the others: at the top dose activity, negative = less viability, actives largely listed as cytotoxic. actives 1.6% (n = 360,000). AID 686970;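 note: NT is the 2HG producing partner of a matched IDH1 knockdown line; 0% = DMSO-treated cells and -100% = media-only wells without cells; nearly all actives have a fitted effect of over 55% in size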
#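 A 48-hour cytotoxicity screen used HT-1080-NT cells plated 2 hours before compound delivery. ATP-based CellTiter-Glo luminescence measured viability, normalized to DMSO and no-cell controls.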
# Numbers without * were called inactive; ? = inconclusive; . = no result given; [ ] = another dose, or the depositor's remark. Calls come from the whole dose curve; as a rule, active = well fitted curve in the direction sought with a large enough effect; inconclusive = small, poorly fitted or top-dose-only effect, or another doubt; inactive = no such curve, though single readings can be large; an effect the other way counts as inactive or inconclusive. Potency is the fitted concentration of half-maximal effect.
SMILES,TDP1 cell noCPT,DT40 TDP1 CPT,TGFb SMAD3 inh,HepG2 viability,HT1080 IDH1KD tx,HT1080NT lethal
Cn1c(=O)c2c(SCC(=O)NCc3ccco3)nc(-c3ccccc3)nc2n(C)c1=O,-14%,4%,27%,-3%,.,.
O=C(CC(=O)c1cccs1)c1ccncc1,29µM*,21µM*,-3%,-3%,-2%,0%
CCOC(=O)c1c(NC(=O)CN2C(=O)NC3(CCC(CC)CC3)C2=O)sc(C)c1-c1ccc(C)cc1 (stereo not drawn),?,-12%,-8%,-33%,21%,22%
CCOc1ccc(NC(=O)CN2C(=O)CSc3ccc(S(=O)(=O)N4CCOCC4)cc32)cc1,6%,-7%,-2%,0%,6%,6%
CC(C)(C)c1ccc(C(=O)NCC(=O)OCC(=O)N2CCCC2)cc1,2%,-14%,25%,11%,-1%,0%
NCC1CCC(C(=O)O)CC1 (stereo not drawn),-9%[21.1 µM],7%[21.1 µM],.,.,.,.
CCCc1cc(C(=O)N2CCCC(Cc3cccc(Cl)c3)(C(=O)OCC)C2)n(C)n1 (stereo not drawn),13µM*,18µM*,?,-18%,?,?
O.O=C([O-])CC([S-])C(=O)[O-].[Au+].[Na+].[Na+] (stereo not drawn),0%,-22%,.,.,.,.
O=C(NCCCN1CCOCC1)c1ccc(-n2nc(C(F)(F)F)cc2-c2cccs2)cc1,18µM*,18µM*,-10%,-33%,23µM*,?
Cc1cccc(NC(=O)c2ccc(C)c(S(=O)(=O)N3CCCCC3)c2)n1,?,?,-16%,0%,-12%,-3%
N#Cc1nc(-c2cccs2)oc1NCCc1ccccc1,?,-10%,-9%,-20%,-5%,-1%
Cc1ccc2nc(NC(=O)C3CCN(S(=O)(=O)c4cc([N+](=O)[O-])ccc4Cl)CC3)sc2c1,6.5µM*,9.2µM*,?,-24%,-25%,-4%
NC(=O)c1ccc(N2CCN(S(=O)(=O)c3cccs3)CC2)c([N+](=O)[O-])c1,3.7µM*,8.2µM*,2%,-27%,-12%,-5%
CCc1nc(Nc2ccc(F)c(Cl)c2)c2c3c(sc2n1)CCCC3,5.8µM*,5.8µM*,8%,-5%,.,.
COC(=O)c1ccc2c(=O)n(CCCCCC(=O)N3CCN(c4cccc(C)c4C)CC3)c(=O)[nH]c2c1,?,?,2.8µM*,-2%,.,.
Cc1cccc(C(=O)NC2(C(F)(F)F)N=C(c3ccccc3)N(Cc3ccccc3)C2=O)c1 (stereo not drawn),?,?,-7%,0%,.,.
CCCC1C2CN(C(C)C)CC=C2C(C#N)=C(N)C1(C#N)C#N (stereo not drawn),?,?,1%,-10%,-11%,-5%
COC(=O)c1ccc(CC(=O)c2ccc(O)cc2O)o1,?,?,9%,-11%,8%,13%
COc1cc(Cl)c(C)cc1NC(=O)c1ccc(CN2C(=O)CCn3nc(C)cc32)cc1,-21%,-14%,-4%,3%,.,.
COc1ccc(CCN=c2c([N+](=O)[O-])nn(-c3cccc(C)c3)n2O)cc1OC,?,10µM*,?,-37%,-22%,-24%
OC(COCCOc1ccc(Br)cc1)CN1CCN(Cc2ccccc2)CC1 (stereo not drawn),23µM*,?,?,-31%,-16%,-15%
Cn1c(N)c(C(C[N+](=O)[O-])c2c(F)cccc2Cl)c(=O)n(C)c1=O (stereo not drawn),2.1µM*,2.6µM*,0%,-25%,?,?
CCOC(=O)c1scc(-c2ccccc2)c1S(=O)(=O)N1CCN(c2ccc(Cl)cc2)CC1,13µM*,?,-24%,-17%,.,.
COc1ccc(Cl)cc1S(=O)(=O)NC(C)C(=O)NCc1ccc2c(c1)OCO2 (stereo not drawn),?,?,?,-8%,-4%,-4%
COc1ccc(/C=C/C(=O)NC(=S)NNC(=O)c2cc(OC)c(OC)c(OC)c2)cc1OC,15µM*,?,-1%,23%,-18%,-17%
SMILES,TDP1 cell noCPT,DT40 TDP1 CPT,TGFb SMAD3 inh,HepG2 viability,HT1080 IDH1KD tx,HT1080NT lethal
COc1ccc(C(=O)c2ccc(OC)c(Br)c2)cc1Br,21µM*,18µM*,0%,4%,-29%,-24%
O=C(CSc1ncnc2c1oc1ccccc12)Nc1cccc(Cl)c1,-17%,?,-3%,-32%,-23%,-12%
CCC(=O)N1CCCC(C)(C(=O)NS(=O)(=O)c2cccs2)C1 (stereo not drawn),10%,18%,-3%,2%,0%,2%
CC1=NN(C(=O)Cc2ccc([N+](=O)[O-])cc2)C(O)(c2ccccc2)C1 (stereo not drawn),5.2µM*,4.1µM*,-1%,5%,?,?
COc1cccc(C(=O)Nc2ccc(F)cc2F)c1,-15%,-15%,-4%,-4%,-12%,16%
FC(F)(F)c1cc(CCN2CCNC[C@@H]2Cc2ccccc2)cc(C(F)(F)F)c1,?,21µM*,?,-88%,3%,-9%
CCOC(=O)N1CCN(S(=O)(=O)N2CCCC(C(=O)NCc3ccc(C)cc3)C2)CC1 (stereo not drawn),?,?,-11%,16%,8%,1%
COC(=O)c1ccccc1NC(=O)CCC(=O)N1CCSc2ccccc21,-21%,-8%,-5%,-29%,9%,7%
CCCN1CCC(=O)N([C@H](COc2ccccc2)Cc2ccccc2)CC1,?,26µM*,24%,-11%,-9%,-1%
COC(=O)c1cc(NC(=O)Cc2coc3cc(OC)ccc23)cc(C(=O)OC)c1,?,23µM*,-6%,-34%,-30%,2%
CC1(Cc2ccc3ccccc3n2)C(=O)Nc2ccc(OC(F)(F)F)cc21 (stereo not drawn),?,?,-18%,-40%,-18%,-19%
COc1ccc(Br)cc1C(C[N+](=O)[O-])c1c(N)n(C)c(=O)n(C)c1=O (stereo not drawn),3.7µM*,3.7µM*,10µM*,16µM*,?,?
Cc1cc(Cl)ccc1NC(=O)C1CCN(c2nnc(-n3c(C)ccc3C)s2)CC1,21µM*,?,.,-24%,.,.
Cc1cccc(N2CCN(C(=O)N3CCCCC3)CC2)c1C,-22%,26%,-27%,3%,2%,-8%
COc1ccc2c(c1)C(C)=CC(C)(C)N2S(=O)(=O)c1ccc(NC(C)=O)cc1,2.3µM*,5.8µM*,?,-15%,?,?
CCOc1ccc(CN2CCNC(=O)C2CC(=O)NCc2csc(C(C)C)n2)cc1 (stereo not drawn),13%,-17%,-2%,-9%,-6%,-7%
